A selection: hits, their analogues and other compounds. The true share with any hit is near 1.3%.
EPAC2 antag – EPAC2 (human) antagonism; Q8WZA2; EPAC2 GEF exchange of Rap1B-BODIPY-GDP, fluorescence; Potency, µM (series often up to 114 µM), for inactives: top-dose activity, negative = inhibition, hits mostly inhibitors; actives 0.18% (n = 360,000); AID 720708; further: on the % scale 0 is the no-effect control and ±100 the full control effect; nearly all actives have a fitted effect of over 45% in size
EPAC1 antag – EPAC1 (human) antagonism; EPAC1 GEF assay, Rap1b-BODIPY-GDP exchange fluorescence; Potency, µM (doses to about 115 µM), inactives show top-dose activity change, negative = inhibition, hits mostly inhibitors; actives 0.14% (n = 360,000); O95398; AID 720709;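 further: plate controls were vehicle for no effect and positive control for full effect; nearly all actives have a fitted effect of over 50% in size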
Target sequence (O95398 whole entry, looked up): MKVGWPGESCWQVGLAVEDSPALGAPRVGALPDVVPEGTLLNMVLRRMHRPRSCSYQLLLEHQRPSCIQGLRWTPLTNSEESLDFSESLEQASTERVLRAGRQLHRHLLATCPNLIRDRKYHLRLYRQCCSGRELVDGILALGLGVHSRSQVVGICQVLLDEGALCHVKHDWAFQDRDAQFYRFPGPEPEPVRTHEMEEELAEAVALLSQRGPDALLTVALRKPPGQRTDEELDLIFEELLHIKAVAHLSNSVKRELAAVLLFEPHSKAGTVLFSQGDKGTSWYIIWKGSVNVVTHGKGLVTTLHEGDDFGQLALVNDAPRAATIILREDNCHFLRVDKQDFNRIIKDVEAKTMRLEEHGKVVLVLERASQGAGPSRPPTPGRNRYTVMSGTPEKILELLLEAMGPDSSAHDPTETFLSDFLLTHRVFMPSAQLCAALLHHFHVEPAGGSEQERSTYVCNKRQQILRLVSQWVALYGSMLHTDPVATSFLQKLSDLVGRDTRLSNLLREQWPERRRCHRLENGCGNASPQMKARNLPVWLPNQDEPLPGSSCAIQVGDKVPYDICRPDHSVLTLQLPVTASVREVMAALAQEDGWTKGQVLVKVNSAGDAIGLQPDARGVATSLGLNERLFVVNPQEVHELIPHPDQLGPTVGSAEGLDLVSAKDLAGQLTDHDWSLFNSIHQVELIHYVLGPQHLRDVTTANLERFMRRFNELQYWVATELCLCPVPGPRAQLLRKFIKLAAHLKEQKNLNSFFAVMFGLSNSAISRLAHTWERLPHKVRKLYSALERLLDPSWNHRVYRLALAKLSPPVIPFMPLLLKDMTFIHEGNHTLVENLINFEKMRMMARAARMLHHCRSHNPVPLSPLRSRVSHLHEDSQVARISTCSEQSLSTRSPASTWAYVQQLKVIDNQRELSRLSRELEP
RGS4 inhibitor – blocks human RGS4-accelerated GTP hydrolysis | Potency, µM (titrated, usually from 114 µM), inactives show top-dose activity change, negative = inhibition, most hits filed as inhibitors | actives 0.039% (n = 390,000) | P49798 | Transcreener GDP fluorescence polarization, RGS4-accelerated GTP hydrolysis; further: on the % scale 0 is the no-effect control and ±100 the full control effect; nearly all actives have a fitted effect of over 75% in size
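MLSMR compounds (23 nl, pin-transferred) preincubated 10 min at room temperature with a 500nM (2x) first reagent, then RGS4 at 900nM (2x) plus Transcreener GDP mix added; fluorescence polarization (620/688 nm) read before and after 90 min at 30 °C.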
EPAC1 agonist – agonists of human EPAC1. Potency, µM (doses to about 154 µM), without a hit: at the top dose activation, usual class: activators. actives 0.073% (n = 360,000). EPAC1 agonist qHTS, biochemical assay; response scale: 100% = response to 6.5 mM cAMP. AID 720707; further: nearly all actives have a fitted effect of over 60% in size
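EPAC1 100 nM, Rap1B–BODIPY-GDP 250 nM, unlabeled GDP 50 uM; compound titration; 5 min RT; kinetic read ex480/em540 at 5-min intervals ×30 min; data normalized to 6.5 mM cAMP agonist control.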
BRCA1 expr act – BRCA1 expression activation; MCF7-BRCA1-FFLuc reporter, luminescence, 48 h; response scale: scaled: vehicle 0%, 10 µM genistein 100%; Potency, µM (doses to about 46.1 µM), for the others: top-dose activation, most hits filed as activators; actives 1.1% (n = 380,000); AID 624202; further: nearly all actives have a fitted effect of over 80% in size
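48 h compound treatment of MCF7-BRCA1-FFLuc cells (phenol-red free MEM, 37 °C), then 15 min with luciferase substrate and luminescence imaging.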
EPAC2 agonist – activates human EPAC2 exchange factor; Q8WZA2; EPAC2 activation, biochemical qHTS; response scale: 100% = 6.5 mM cAMP response; Potency, µM (top dose mostly 154 µM), for inactives: at the highest dose activation, hits mostly activators; actives 0.079% (n = 360,000); AID 720711; further: nearly all actives have a fitted effect of over 50% in size
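Exchange assay: 100 nM EPAC2 with 250 nM Rap1B-BODIPY-GDP and 50 uM GDP. Fluorescence (ex 480/em 540 nm) read every 5 min for 30 min at room temperature. Data normalized to 6.5 mM cAMP as agonist control.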
* = called active by the depositor; ? = inconclusive; . = no result shown; [ ] = dose if it differs, or a comment. The call rests on the fitted dose curve; in most records, active means well fitted curve in the direction sought with a large enough effect; inconclusive means small, poorly fitted or top-dose-only effect, or another doubt; inactive means no such curve, though single readings can be large; an effect the other way counts as inactive or inconclusive. Potency means the concentration at half of the fitted maximal effect.

SMILES	EPAC2 antag	EPAC1 antag	RGS4 inhibitor	EPAC1 agonist	BRCA1 expr act	EPAC2 agonist
COc1ccc(S(=O)(=O)Nc2ccc(OCC(=O)O)cc2)c2ccccc12	89µM*	-15%	-18%	8%	-7%	7%
O=C(NCc1ccccc1)c1cncc(Br)c1	15%	18%	4%	-16%	7%	3%
C=CC[C@@H](Cc1ccc(F)cc1)C(=O)OC[C@@H]1CCCN1C(=O)[C@H](CC=C)CC(=O)N[C@H](CO)Cc1ccccc1	-9%	-13%	-23%	-6%	-56%	3%
Cc1nnc(SCc2ccccc2)nc1-c1ccccc1	-2%	-2%	12%	7%	11µM*	13%
Cc1nnc(NC(=O)c2ccc3ccccc3c2)s1	0%	-6%	4%	13%	?	2%
O=C(NCCCN1CCOCC1)c1cc(-c2ccc(Cl)c(Cl)c2)on1	11%	-7%	-5%	0%	-8%	0%
COc1ccc(CNc2nc(-c3ccccc3)nn2C(=O)c2ccc([N+](=O)[O-])cc2)cc1	1%	-23%	20%	6%	11µM*	3%
N/C(=N\OC(=O)/C=C/c1ccccc1Cl)c1cccnc1	-1%	-12%	-17%	1%	4µM*	1%
O=C(O)c1ccc(N/N=C/c2cccc3nccnc23)cc1	-22%	4%	-1%[11.4 µM]	-5%	13µM*	-2%
N/C(=N\OC(=O)COc1ccccc1)c1cccnc1	12%	4%	-3%	0%	-20%	6%
COc1ccc(-c2noc(-c3cccnc3)n2)cc1OC	-11%	-22%	-30%	3%	7.9µM*	1%
Nc1c(C(=O)Nc2ccc3c(c2)OCCO3)nnn1Cc1ccc(F)cc1	10%	0%	22%	-7%	8.9µM*	-3%
O=C(Nc1ccc(NC(=O)c2ccco2)nc1)c1ccco1	-3%	-14%	3%	9%	-22%	10%
CC(C)OC(=O)c1ccc(NC(=O)c2ccccc2)cc1	-15%	-11%	2%	0%	2.5µM*	-9%
O=C(N/N=C/c1c[nH]c2ccccc12)c1cccc(O)c1	1%	4%	-1%	9%	13µM*	7%
CN(C)c1ccc(/C=C(/C#N)C(=O)NCc2ccccc2)o1	33%	20%	-26%	1%	10µM*	11%
COc1ccc(-n2c(C)cc(C(=O)CN3C(=O)c4ccccc4C3=O)c2C)cc1	1%	-3%	-16%	4%	-19%	19%
COc1ccccc1-c1nnc(NC(=O)c2ccc3c(c2)OCO3)s1	-3%	10%	16%	5%	-38%	12%
Cc1ccc(CSc2ncnc3c2cnn3-c2ccc(C)cc2)cc1	-16%	-2%	12%	12%	4.5µM*	9%
CCCCN1C(=O)/C(=C/C=C2/CC(C)(C)CN2C)SC1=S	56%	51%	-6%	?	10µM*	18%
CO/N=C(/CN1CCCCC1)c1ccc(Cl)cc1	-9%	-14%	-6%	4%	3%	14%
COc1ccccc1C1=NC(c2ccc(C)cc2)N=C1C (configuration not stated)	?	-9%	-4%	13%	10µM*	18%
Cc1ccc(/C=C/C(=O)Nc2ccncc2)o1	-2%	-11%	-4%	6%	20%	-5%
CCOCCCNC(=O)CN1C(=O)C(CC)Oc2ccccc21 (configuration not stated)	-11%	-1%	17%	14%	-11%	13%
CC1CC(C)CN(C(=O)c2cccc(S(=O)(=O)Nc3cc(C(F)(F)F)ccc3Cl)c2)C1 (configuration not stated)	50µM*	50µM*	10%	-13%	-1%	-14%
SMILES	EPAC2 antag	EPAC1 antag	RGS4 inhibitor	EPAC1 agonist	BRCA1 expr act	EPAC2 agonist
C/C(N)=C(/C#N)C(=O)COC(=O)c1cc(C)n(-c2ccc(F)cc2)c1C	-8%	-18%	6%	-6%	8.9µM*	17%
CCCCOc1ccc(CSc2ncn[nH]2)cc1	-4%	-28%	-15%	0%	7.1µM*	0%
O=C(NCC1COc2ccccc2O1)c1ccccc1 (configuration not stated)	-4%	0%	4%	3%	7.9µM*	13%
CCCCNC(=S)N1CCN(c2nc3ccccc3s2)CC1	-2%	-8%	14%	-8%	-1%	4%
Cc1cc(OCC(=O)N2CCN(c3ccc(F)cc3)CC2)c2c(C)cc(=O)oc2c1	-1%	-5%	?	12%	-13%	8%
CN(C)c1cccc(C(=O)OCC(=O)c2ccc[nH]2)c1	-15%	-7%	-9%	-2%	?	3%
O=C(NNCc1ccc(O)cc1)c1ccccc1Cl	-11%	-9%	2%	-16%	13µM*	-4%
Clc1ccc(C2Nc3cccc4cccc(c34)N2)c(Cl)c1	10µM*	-6%	?	11%	-28%	6%
O=C(NC(=S)Nc1ccccc1Br)c1ccco1	-9%	?	-34%	-6%	13µM*	1%
Cc1oc(-c2ccc(-c3ccccc3)cc2)nc1CN1CCN(CC(=O)N(C)C)CC1	-4%	-19%	3%[56.9 µM]	13%	8.9µM*	-3%
CCCn1nnnc1NC(=O)COc1ccc(CC)cc1	2%	-2%	-25%	6%	3%	-1%
O=C(Nc1nnc([C@@H]2C[C@H](O)[C@@H](CO)O2)s1)Nc1ccccc1F	-7%	3%	.	2%	6.3µM*	5%
Cc1ccc(NC(=O)CN2CCN(Cc3ccccc3)CC2)c(Br)c1	-9%	8%	-7%	-5%	-32%	7%
Nc1nc(-c2ccccc2Cl)cs1	14%	12%	-46%	6%	10µM*	3%
CCN(CC)S(=O)(=O)c1cc(C(=O)N=c2sccn2C)ccc1OC	-1%	-10%	-2%	-5%	-13%	-2%
CSc1ccccc1NC(=O)c1cc(-c2ccc3c(c2)OCO3)on1	3%	8%	-5%	0%	74%	8%
COc1ccc(Cn2nnnc2C(c2ccc(C)cc2)N2CCN(C3CCCC3)CC2)cc1 (configuration not stated)	10%	4%	3%	-3%	-39%	1%
O=C(CSc1nc2ccccc2n1Cc1cccc(Cl)c1)N1CCN(c2ccc(F)cc2)CC1	.	.	-4%	.	.	.
N#C/C(=C\c1ccc(N2CCOCC2)o1)c1nc2ccccc2[nH]1	6%	-17%	-1%[11.4 µM]	63µM*	?	50µM*
CC1=Nc2ccc(C)cc2/C1=C/c1c(N)n2c(S(=O)(=O)C(C)C)nsc2nc1=O	-5%	50µM*	?	-22%	-24%	-11%
O=C(NN=C1CCCCCC1)NC1CCCCC1	10%	9%	0%	3%	-10%	11%

High-throughput results (PubChem BioAssay)
